Only some compounds are listed: those with a hit (about 17% of all), similar ones and a draw of the others.
HepG2 tox – qHTS for Inhibitors of TGF-b: Cytotox Counterscreen | hit rate 0.76% among 410,000 | Potency, µM (highest dose often 46.1 µM), inactives show at the highest dose activity change, negative = cytotoxicity, actives largely listed as cytotoxic | HepG2 CAGA-GFP viability, ATP luminescence, 18 h
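CellTiter-Glo luminescence gave cytotoxicity after 18 hours at 37 degrees C. The cells were HepG2 CAGA-GFP in 1% FBS DMEM, stimulated with 500 pg/mL TGF-beta after compound addition. %Activity was normalised to no-cell wells (complete cell-killing) and DMSO (no toxicity), and curves were fitted and classified.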
DT40 TDP1 no CPT – qHTS for Inhibitors of human tyrosyl-DNA phosphodiesterase 1 (TDP1): qHTS in cells in absence of CPT; DT40 Tdp1-/- hTDP1 cells, no CPT, ATP luminescence, 48 h; Potency, µM (top dose mostly 46.2 µM), for the others: at the highest dose activity change, negative = growth inhibition, usual class: inhibitors; hit rate 15% among 420,000; AID 686978, 2013; further: on the % scale 0 is the no-effect control and ±100 the full control effect; nearly all actives have a fitted effect of over 55% in size
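Camptothecin absent (DMSO only). Human TDP1-complemented DT40 knockout cells, 400 cells/well, 37 °C for minimum 48 hr; ATP measured via CellTiter-Glo, 30 min dark incubation, luminescence.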
HT1080 IDH1KD tx – qHTS for induction of synthetic lethality in tumor cells producing 2HG: qHTS for the HT-1080-IDH1KD cell line | HT-1080 IDH1 knockdown viability, ATP luminescence, 48 h | Potency, µM (doses to about 46.1 µM), inactives show top-dose activity, negative = toxicity, actives largely listed as cytotoxic | hit rate 2% among 360,000 | AID 686971, 2013;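 further: 0% = DMSO wells and -100% = cell-free medium wells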
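IDH1KD HT-1080 cells, 750/well, RPMI + 5% FBS; compound pinned after 2 h settling; 48 h, 37 °C; CellTiter-Glo luminescence; % activity normalised to DMSO and no-cell wells; curves fitted, classed by r2 and efficacy.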
TDP1 cell CPT – qHTS for Inhibitors of human tyrosyl-DNA phosphodiesterase 1 (TDP1): qHTS in cells in presence of CPT; chicken DT40 Tdp1-/-;hTDP1 cells + 20 nM CPT, ATP luminescence, 48 h; Potency, µM (series often up to 46.2 µM), without a hit: at the highest dose activity change, negative = growth inhibition, hits mostly inhibitors; hit rate 12% among 420,000; further: on the % scale 0 is the no-effect control and ±100 the full control effect; nearly all actives have a fitted effect of over 55% in size
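Cell growth measured by CellTiter-Glo luminescence after a minimum 48 h, 37 C compound exposure with 20 nM CPT in Tdp1-knockout DT40 cells stably expressing hTDP1, seeded 400/well; qHTS titration format.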
HT1080-NT tox – qHTS for induction of synthetic lethality in tumor cells producing 2HG: qHTS for the HT-1080-NT fibrosarcoma cell line; hit rate 1.6% among 360,000; HT-1080-NT fibrosarcoma viability, CellTiter-Glo ATP luminescence, 48 h; Potency, µM (series often up to 46.1 µM), inactives show at the top dose activity, negative = less viability, usual class: cytotoxic;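 further: NT is the 2HG producing partner of a matched IDH1 knockdown line; 0% = DMSO-treated cells and -100% = media-only wells without cells; nearly all actives have a fitted effect of over 55% in size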
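Viability by CellTiter-Glo luminescence after 48 h compound exposure at 37C of HT-1080-NT cells (750/well, RPMI, 5% FBS). % activity scaled between DMSO wells and medium-only wells, then curve-fitted and categorized by curve class.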
TGFb inhibitor – qHTS for Inhibitors of TGF-b; hit rate 1.2% among 410,000; Potency, µM (highest dose often 46.1 µM), for the others: at the top dose activity, negative = inhibition, usual class: inhibitors; HepG2 CAGA-GFP TGF-b/SMAD3 reporter, GFP fluorescence, 18 h; TGF-beta stimulated, 500 pg/mL final; further: on the % scale 0 is the no-effect control and ±100 the full control effect; nearly all actives have a fitted effect of over 65% in size
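Smad-responsive CAGA-GFP expression was quantified in HEPG2 cells exposed to compounds and 500 pg/mL final TGF-beta for 18 h at 37 degrees C; unstimulated wells defined full inhibition.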
An asterisk follows results filed as active; ? = inconclusive; / = no result given; ! = not active in a repeat; [ ] = remark or other dose. The call rests on the fitted dose curve; in most records, active means well fitted curve in the direction sought with a large enough effect; inconclusive means small, poorly fitted or top-dose-only effect, or another doubt; inactive means no such curve, though single readings can be large; an effect the other way counts as inactive or inconclusive. Potency means the concentration at half of the fitted maximal effect.

SMILES	HepG2 tox	DT40 TDP1 no CPT	HT1080 IDH1KD tx	TDP1 cell CPT	HT1080-NT tox	TGFb inhibitor
Nc1c(C(=O)NCC2CCCO2)c2nc3ccccc3nc2n1Cc1ccco1 (configuration not stated)	8%	?	?	?	?	-14%
Cc1cccc(N2CCN(Cc3ccc4c(c3)OCO4)CC2)c1C	-39%	?	?	?	-27%	?
CCCCCCn1c(O)c(C=Nc2ccccc2N2CCOCC2)c(=O)[nH]c1=S	4%	15µM*	4%	?	3%	-1%
CC[N+](CC)(CCCNC1=CC(=O)C(NCCC[N+](CC)(CC)Cc2ccccc2)=CC1=O)Cc1ccccc1	/	-1%	/	-1%	/	/
O=c1c2ccccc2nc(/C=C\c2ccccc2[N+](=O)[O-])n1-c1ccccc1O	6%	23µM*	?	?	?	?
Cn1c(=O)n(C)c2cc([N+](=O)[O-])c(N3CCNCC3)cc21	11%	3%	0%	-13%	-7%	5%
CN1CCN(c2cc(N3CCCCCC3)c(F)cc2[N+](=O)[O-])CC1	-39%	29µM*	0%	?	-7%	26%
O=c1c2ccccc2nc(/C=C\c2ccc(F)cc2)n1-c1ccccc1F	8%	?	/	23µM*	/	-2%
COc1cc(C2c3cc4c(cc3C(O)[C@H]3COC(=O)C23)OCO4)cc(OC)c1OC (some centres not stated)	/	0.037µM*	/	0.023µM*	/	/
COc1cccc(OC)c1CN1CCCC(C(=O)c2cccc(Cl)c2)C1 (configuration not stated)	-34%	?	-13%	18µM*	-19%	?
CC(O)CN1CCN(CC(=O)[O-])CCN(CC(=O)[O-])CCN(CC(=O)[O-])CC1.[Gd+3] (configuration not stated)	/	-1%	/	-26%	/	/
COc1ccc(O)c(CN2CCCC(C(=O)c3ccccc3SC)C2)c1 (configuration not stated)	-20%	15µM*	?	?	-25%	-20%
CN1CCN(c2ccc(/C=C3\C(=O)NC(=S)N(c4cccc(Br)c4)C3=O)o2)CC1	-3%	16µM*	?	16µM*	?	43%
CCc1ccc(N2C(=O)NC(=O)C(Cc3ccc(OC)cc3OC)C2=O)cc1 (configuration not stated)	1%	0%	13%	-1%	11%	4%
COc1ccc2c3c1OC1C(O)C=CC4[C@@H](C2)N(C)CC[C@]314 (some centres not stated)	-22%	-2%	6%	1%	15%	-33%
CN(C)CCN=Cc1c(O)n(CCC2=CCCCC2)c(=O)[nH]c1=O	-3%	14%	-6%	-3%	16%	-11%
COc1ccc(C)cc1NC(=O)N(Cc1ccc2c(c1)OCO2)C1CCN(Cc2ccccc2)CC1	-3%	5.2µM*	/	?	/	-3%
CC(C)CCNC(=O)c1c(N)n(Cc2ccc3c(c2)OCO3)c2nc3ccccc3nc12	-3%	?	8%	?	0%	2%
c1ccc(CN2CCC3(CCc4ccccc43)CC2)cc1	/	?	/	24µM*	/	/
Cc1ccccc1NC1(C#N)CCCCC1	4%	-10%	-4%	-5%	0%	19%
COC(=O)C1=C(c2ccc(F)cc2OCc2ccccc2)C[C@@H]2CC[C@H]1N2C(=O)N1CCC(C)CC1	-16%	?	?	?	?	?
O=C1/C(=C\c2ccccc2)C2OCC=C3CN4CCC56c7ccccc7N1C5C2C3CC46 (configuration not stated)	-19%	?	-10%	21µM*	-20%	20%
CC(=O)[C@H]1CC[C@H]2[C@@H]3CC[C@H]4C[C@H](O)CC[C@]4(C)[C@H]3C(=O)C[C@]12C	-22%	12µM*!	6%	?	-5%	1%
Cc1c(Cl)cccc1NC(=O)CN1C(=O)C(C)N=C(c2ccccc2)c2ccccc21 (configuration not stated)	-8%	23µM*	/	-15%	/	-10%
COc1ccc2[nH]c(C)c(CCNCc3cn(C)c4ccccc34)c2c1	-84%	9.2µM*	?	12µM*	?	?
SMILES	HepG2 tox	DT40 TDP1 no CPT	HT1080 IDH1KD tx	TDP1 cell CPT	HT1080-NT tox	TGFb inhibitor
CC(C)n1nnnc1CN1CCN(C)CC1	-34%	-8%	10%	0%	20%	-25%
OC(CNCc1ccccc1)c1ccc(Cl)cc1 (configuration not stated)	-12%	?	-9%	?	-11%	1%
C(=C\c1ccccc1)/CN1CCN(CCOC(c2ccccc2)c2ccccc2)CC1	/	4.6µM*	/	3.7µM*	/	/
Cc1ccc(CNC(=O)C(=O)NCC(c2cccnc2)N2CCN(c3ccc(F)cc3)CC2)cc1 (configuration not stated)	4%	3.3µM*	/	4.1µM*	/	7%
CC(C)CCn1c(N)c(C(=O)NCc2cccs2)c2nc3ccccc3nc21	-1%	?	2%	?	10%	-1%
COC(=O)COc1ccc(Cl)cc1Cl	/	12%	/	5%	/	/
CNc1ccc2oc(C[C@@H]3OC4(CC[C@@H]3C)O[C@H]([C@@H](C)C(=O)c3ccc[nH]3)[C@H](C)C[C@H]4C)nc2c1C(=O)O (some centres not stated)	/	4.6µM*	/	2.3µM*	/	/
Cc1cccc(N2C(=O)/C(=C/c3ccc(CN(CCC#N)S(C)(=O)=O)o3)C(=O)NC2=S)c1	7%	-6%	-8%[9.24 µM]	-3%	-2%	1%
O=C(O)[C@H](O)[C@@H](O)C(=O)O	-9%	19%	6%	16%	9%	-4%
CCc1nc2ccccc2c(=O)n1-c1ccccc1[N+](=O)[O-]	-6%	?	3%	-21%	8%	3%
O=C(c1cccc(C(F)(F)F)c1)C1CCCN(Cc2ncc[nH]2)C1 (configuration not stated)	-11%	-23%	0%	?	-4%	-20%
CCOC(=O)c1c(C)n(Cc2ccco2)c2c1cc(O)c1ccccc12	-20%	?	-6%	?	-17%	-11%
COP(=O)(OC)C(Nc1ccccc1)c1ccccc1 (configuration not stated)	17%	3%	-4%	-15%	-1%	15%

Compound activity: PubChem, National Center for Advancing Translational Sciences (NCATS)
